{"source": "paper PMC4336329", "about": "(PLoS ONE, 2015)", "note": "In all, about 310,000 compounds went through this assay and about 14,000 (4.5%) showed an effect of 50% or more. Effects have a minus sign here. The list comes from a sample in which strong results are over-represented; it also holds similar structures and randomly drawn compounds.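 Note: peak tail current of the secondary pulse compared with the same well before compound.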"}
{"target": "human ether-à-go-go-related gene (hERG) potassium channel (human, UniProt Q12809)", "sequence (Q12809 whole entry, looked up)": "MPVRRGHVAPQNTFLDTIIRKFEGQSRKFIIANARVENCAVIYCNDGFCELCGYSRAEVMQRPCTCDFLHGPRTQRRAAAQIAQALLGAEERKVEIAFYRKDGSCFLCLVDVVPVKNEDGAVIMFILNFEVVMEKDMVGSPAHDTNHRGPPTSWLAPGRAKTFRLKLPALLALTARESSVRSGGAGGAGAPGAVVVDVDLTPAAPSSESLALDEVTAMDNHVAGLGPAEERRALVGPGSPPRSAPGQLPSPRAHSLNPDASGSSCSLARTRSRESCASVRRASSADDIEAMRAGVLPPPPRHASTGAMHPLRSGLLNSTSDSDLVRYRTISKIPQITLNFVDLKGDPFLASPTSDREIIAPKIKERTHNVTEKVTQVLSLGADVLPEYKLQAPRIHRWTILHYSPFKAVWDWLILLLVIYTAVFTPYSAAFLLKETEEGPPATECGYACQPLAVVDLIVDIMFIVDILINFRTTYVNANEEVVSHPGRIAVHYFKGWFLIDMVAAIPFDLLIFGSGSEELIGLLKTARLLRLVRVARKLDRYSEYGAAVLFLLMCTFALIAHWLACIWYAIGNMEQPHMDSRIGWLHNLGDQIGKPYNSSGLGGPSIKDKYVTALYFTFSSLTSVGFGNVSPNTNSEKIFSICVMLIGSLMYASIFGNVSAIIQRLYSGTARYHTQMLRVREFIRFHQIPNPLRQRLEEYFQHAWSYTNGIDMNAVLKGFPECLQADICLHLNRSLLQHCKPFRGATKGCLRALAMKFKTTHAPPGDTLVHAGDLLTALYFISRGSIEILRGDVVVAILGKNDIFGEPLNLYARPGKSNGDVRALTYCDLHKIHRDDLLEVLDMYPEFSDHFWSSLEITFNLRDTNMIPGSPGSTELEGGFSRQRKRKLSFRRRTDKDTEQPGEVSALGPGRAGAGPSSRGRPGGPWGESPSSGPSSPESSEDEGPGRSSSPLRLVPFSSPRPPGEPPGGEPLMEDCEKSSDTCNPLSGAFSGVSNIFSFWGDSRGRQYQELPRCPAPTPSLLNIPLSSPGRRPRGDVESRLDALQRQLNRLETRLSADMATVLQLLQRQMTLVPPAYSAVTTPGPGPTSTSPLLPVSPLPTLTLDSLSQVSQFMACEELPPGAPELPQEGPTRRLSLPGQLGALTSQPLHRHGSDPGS", "assay": "primary screen, population patch clamp on CHO cells stably expressing hERG; higher = less effect of the substance", "units": {"hERG current change (%, negative = inhibition) at 10uM": "%"}}
{"smiles": "COC(=O)c1ccc(N2CCCCC2)c(NC(=O)c2ccco2)c1", "hERG current change (%, negative = inhibition) at 10uM": -45.8}
{"smiles": "Cc1ccccc1NC(=O)C1CCC(=O)N1", "note": "(stereo not drawn)", "hERG current change (%, negative = inhibition) at 10uM": -0.504}
{"smiles": "COc1ccccc1NC=C1C(=O)OC(C)(C)OC1=O", "hERG current change (%, negative = inhibition) at 10uM": -24}
{"smiles": "Cc1ccc(N2C(=O)C3C4CC(=O)C(c5ccccc54)C3C2=O)cc1", "note": "(stereo not drawn)", "hERG current change (%, negative = inhibition) at 10uM": 2.69}
{"smiles": "O=Cc1cccc(OC(=O)Nc2ccccc2)c1", "hERG current change (%, negative = inhibition) at 10uM": 6.95}
{"smiles": "N=c1c(C(=O)NC2CCCCC2)cc2c(=O)n3ccccc3nc2n1Cc1cccnc1", "hERG current change (%, negative = inhibition) at 10uM": -73.3}
{"smiles": "CCCCN(CC)CCNC(=S)Nc1ccc2nc(N3CCN(C)CC3)cc(C)c2c1", "hERG current change (%, negative = inhibition) at 10uM": -0.781}
{"smiles": "CCc1ccccc1Nc1nc(N)nc(COC(=O)CCNS(=O)(=O)c2ccccc2)n1", "hERG current change (%, negative = inhibition) at 10uM": -62.7}
{"smiles": "O=C(Cn1c(NCCO)nc2ccccc21)NCCc1ccc(F)cc1", "hERG current change (%, negative = inhibition) at 10uM": 10.6}
{"smiles": "O=C(CN1C(=O)NC(Cc2ccccc2)C1=O)Nc1ccc(F)cc1", "note": "(stereo not drawn)", "hERG current change (%, negative = inhibition) at 10uM": -7.41}
{"smiles": "COc1cccc2sc(N(CCCN(C)C)C(=O)COc3ccc(Cl)cc3)nc12.Cl", "hERG current change (%, negative = inhibition) at 10uM": -80.2}
{"smiles": "CC1CN(C(=S)Nc2ccc(SC(F)F)cc2)CC(C)O1", "note": "(stereo not drawn)", "hERG current change (%, negative = inhibition) at 10uM": -27.6}
{"smiles": "O=C(c1ccc(Cn2c(=O)[nH]c3ccccc3c2=O)cc1)N1CCN(c2ccccn2)CC1", "hERG current change (%, negative = inhibition) at 10uM": 0.196}
{"smiles": "CCN(CC)c1ccc(/C=N/NC(=S)NCc2ccccc2)c(O)c1", "hERG current change (%, negative = inhibition) at 10uM": 12}
{"smiles": "O=C1c2ccc([N+](=O)[O-])cc2C(=O)N1c1ccc([N+](=O)[O-])cn1", "hERG current change (%, negative = inhibition) at 10uM": 14.5}
{"smiles": "O=C(Nc1ccc(Cl)c(C(F)(F)F)c1)NC1CC2CCCC(C1)N2Cc1ccccc1", "note": "(stereo not drawn)", "hERG current change (%, negative = inhibition) at 10uM": -71}
{"smiles": "CCn1ccnc1CN1CCCC(C(=O)c2ccc(SC)cc2)C1", "note": "(stereo not drawn)", "hERG current change (%, negative = inhibition) at 10uM": -58.3}
{"smiles": "CCN(CC)CCNC(=O)NC(=O)c1ccc(Cl)cc1", "hERG current change (%, negative = inhibition) at 10uM": -63}
{"smiles": "COC(=O)c1ccc(NC(=O)CSc2nnc(C)n2-c2ccccc2)cc1", "hERG current change (%, negative = inhibition) at 10uM": -2.35}
{"smiles": "Cc1ccccc1N=C/C=C1\\N(C)c2ccccc2C1(C)C", "hERG current change (%, negative = inhibition) at 10uM": -70.7}
{"smiles": "CCOc1ccc(/C=N/NC(=O)c2csc(C)c2C)c(OCC)c1", "hERG current change (%, negative = inhibition) at 10uM": 6.43}
{"smiles": "O=C1CCN(C(=O)Nc2cccc(Cl)c2)N1", "hERG current change (%, negative = inhibition) at 10uM": 14.1}
{"smiles": "CC1(CCc2ccc3c(c2)OCO3)NC(=O)c2ccccc2N1", "note": "(stereo not drawn)", "hERG current change (%, negative = inhibition) at 10uM": -7.78}
{"smiles": "O=C(Nc1ccc(S(=O)(=O)N2CCCCC2)cc1)c1ccccc1Cl", "hERG current change (%, negative = inhibition) at 10uM": -73.1}
{"smiles": "CCOC(=O)c1cnc2c(OC)cccc2c1Oc1ccccc1", "hERG current change (%, negative = inhibition) at 10uM": 3.3}
{"smiles": "O=c1c2ccccc2nc2n1CCN2Cc1ccc(Cl)cc1", "hERG current change (%, negative = inhibition) at 10uM": -51.9}
{"smiles": "O=C1CCN(CCCc2ccccc2)CCN1CCO", "hERG current change (%, negative = inhibition) at 10uM": 2.01}
{"smiles": "COc1cc(C(=O)Nc2ccccc2N2CCN(S(C)(=O)=O)CC2)cc(OC)c1OC", "hERG current change (%, negative = inhibition) at 10uM": -29.9}
{"smiles": "CC(C)(C)OC(=O)N1CCC(CC2CC(c3cccc(Br)c3)=NO2)(C(=O)NCC2CCCCC2)CC1", "note": "(stereo not drawn)", "hERG current change (%, negative = inhibition) at 10uM": 13.7}
{"smiles": "COC(=O)C1=C(C)N(c2cccc3ccccc23)C(=O)C1", "hERG current change (%, negative = inhibition) at 10uM": -6.64}
{"smiles": "CC(C)Cn1c(CN2CCN(C)C(CCO)C2)nc2ccccc21", "note": "(stereo not drawn)", "hERG current change (%, negative = inhibition) at 10uM": 4.02}
{"smiles": "C/C(=N\\NC(=O)CCCOc1ccc(Cl)cc1C)c1ccc(C)o1", "hERG current change (%, negative = inhibition) at 10uM": 3.58}
{"smiles": "Fc1cccc(Cl)c1CSc1nnc2ccccn12", "hERG current change (%, negative = inhibition) at 10uM": 9.48}
{"smiles": "Cc1ccc(N(C(=O)c2ccc(S(=O)(=O)N3CCOCC3)cc2)C2C=CS(=O)(=O)C2)cc1", "note": "(stereo not drawn)", "hERG current change (%, negative = inhibition) at 10uM": 3.58}
{"smiles": "COc1ccc(OCC(=O)Nc2ccncc2)cc1", "hERG current change (%, negative = inhibition) at 10uM": -17.3}
{"smiles": "Cc1onc(-c2ccccc2Cl)c1C(=O)N1CCOC12CCCCC2", "hERG current change (%, negative = inhibition) at 10uM": 1.15}
{"smiles": "CC1Cn2c(nc(=O)c3c2NCN(CCc2ccccc2)C3)S1", "note": "(stereo not drawn)", "hERG current change (%, negative = inhibition) at 10uM": 13.5}
{"smiles": "CCn1c(CSCc2ccc(C)cc2)nnc1SCC(=O)N1CCN(c2ccccc2)CC1", "hERG current change (%, negative = inhibition) at 10uM": -45.4}
{"smiles": "CCCCN(CCCC)CCCNC(=O)C1CC(c2cc(C(F)(F)F)cc(C(F)(F)F)c2)=NO1", "note": "(stereo not drawn)", "hERG current change (%, negative = inhibition) at 10uM": 3.86}
{"smiles": "CC1CCN(C(=O)C2CCCCN2S(=O)(=O)c2cccc([N+](=O)[O-])c2)CC1", "note": "(stereo not drawn)", "hERG current change (%, negative = inhibition) at 10uM": 1.35}
{"smiles": "Cc1ccc2c(c1)N(C(=O)CCC(=O)NCCCN1CCOCC1)CC(C)O2", "note": "(stereo not drawn)", "hERG current change (%, negative = inhibition) at 10uM": -13.5}
{"smiles": "COc1cccc(CNC(=O)c2nnn(CC(=O)Nc3ccc(C)c(C)c3)c2N)c1", "hERG current change (%, negative = inhibition) at 10uM": 1.8}
{"smiles": "COc1cccc(CN2CCN(S(=O)(=O)c3ccc(Br)cc3)CC2)c1", "hERG current change (%, negative = inhibition) at 10uM": -29.4}
{"smiles": "O=C1c2ccccc2COc2ccc(O)cc21", "hERG current change (%, negative = inhibition) at 10uM": 10.9}
{"smiles": "COc1ccccc1CCC(=O)OCC(=O)c1c(N)n(CC(C)C)c(=O)n(C)c1=O", "hERG current change (%, negative = inhibition) at 10uM": -70.3}
